Source: PubChem BioAssay (several laboratories)
Shown are actives, neighbours in structure and some others; about 3.3% of the full set was active somewhere.
PriA SSB inh: blocks PriA binding to SSB C-terminal tail. inhibition, % at 33 µM. AlphaScreen SSBct-PriA binding, biotinylated peptide. 430,000 compounds, 0.6% hits. AID 1272365; in the data active = inhibition mostly above about 37%, no sharp cut-off; inactive = mostly below about 20%;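 also: plate controls were negative control peptide for no effect and reference peptide for full effect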
Anthrax LF inh2: inhibitors of Bacillus anthracis lethal factor protease | P15917 | multiplex microsphere protease cleavage assay, LF | inhibition, % at 10 µM | 360,000 compounds, 0.12% hits; also: plate controls were buffer without enzyme for full effect and enzyme alone for no effect
BoNT-A LC inh2: BoNT A light chain protease inhibition; multiplex microsphere protease substrate cleavage, flow cytometry; inhibition, % at 10 µM; AID 588499; 360,000 compounds, 0.17% hits; also: plate controls were buffer without enzyme for full effect and enzyme alone for no effect
MazF activator: activators of E. coli MazEF toxin-antitoxin RNase; P0AE70; FAM/BHQ RNA-DNA oligo cleavage fluorescence, 5 h; activation, % at 20 µM; 350,000 compounds, 0.32% hits; AID 504720; in the data active = activation above about 50%
Target sequence (P0AE70 whole entry, looked up): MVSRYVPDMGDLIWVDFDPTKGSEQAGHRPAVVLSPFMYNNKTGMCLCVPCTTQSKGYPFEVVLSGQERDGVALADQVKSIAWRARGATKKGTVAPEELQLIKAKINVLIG
Bead autofluor: counter-screen for toxin protease inhibitors: compound fluorescence; compound autofluorescence counterscreen, microsphere flow cytometry; stronger effect = higher value; fluorescence intensity (test concentration not listed); 360,000 compounds, 3.1% hits; in the data active = fluorescence intensity above about 16000; inconclusive = no clear call, values can overlap the other calls
BoNT F protease: BoNT F light chain protease inhibition; Multiplex microsphere protease cleavage assay, flow cytometry; inhibition, % at 10 µM; 360,000 compounds, 0.22% hits; AID 588497; in the data active = inhibition above about 35%, passing the limit was not always enough; inconclusive = no clear call, values can overlap the other calls; also: plate controls were buffer without enzyme for full effect and enzyme alone for no effect
* marks the source's active call; other numbers are inactive results; u = inconclusive; x = no result shown; + = active, no number. Rule as the data show it, unless noted: active = inhibition above about 30%; inconclusive = no clear call, values can overlap the other calls; inactive = below that.

SMILES	PriA SSB inh	Anthrax LF inh2	BoNT-A LC inh2	MazF activator	Bead autofluor	BoNT F protease
C(/C=C/c1ccccc1)=N/N1CCN(c2ccccc2)CC1	x	-3.9	u	-4.8	17556*	-9.7
Nc1c(C(=O)Nc2ccccc2F)sc2nc(Cc3ccccc3)cc(C(F)(F)F)c12	-4.3	8.0	5.9	+	10566	7.4
CC1(C)CC(=O)CC(C)(C)N1OC(=O)c1ccncc1	0.0	-13.4	u	9.4	23714*	-1.2
Cc1occc1-c1nnc(SCC(=O)Nc2nc3ccccc3s2)o1	2.1	-2.1	0.9	7.5	19093*	0.5
Cc1ccc(N(C)S(=O)(=O)c2ccc(C)cc2)cc1	-30.2	0.1	-3.5	6.6	24242*	-6.5
O=C(Nc1ncccn1)c1cccc(S(=O)(=O)N2CCOCC2)c1	4.0	x	x	x	x	x
COc1ccc2nc(N(CCn3cccn3)C(=O)c3cccc(C)c3)sc2c1	2.0	x	x	x	x	x
COc1ccc(-c2nn(-c3ccccc3)cc2C(=O)O)cc1OC	-6.5	-3.1	-0.7	7.0	10292	-9.9
C/C(=N/NC(=O)c1ccncc1)C1CCC(c2ccccc2)CC1 (configuration not stated)	-14.0	x	x	x	x	x
C=CCNC(=S)NNC(=O)c1cccn(Cc2ccc(Cl)c(Cl)c2)c1=O	11.2	-2.3	-1.1	-2.6	5648	-8.8
Cc1ccc(NC(=O)CC2NCCNC2=O)cc1 (configuration not stated)	-2.0	-2.0	0.1	-3.9	3699	3.7
Cc1ccc(NC(=O)CCc2c(C)nc3ncnn3c2C)nc1	-9.2	-5.2	0.5	10.3	5030	-3.2
CC(C)N1CCc2c(sc(NC(=O)c3ccc(C(=O)c4ccccc4)cc3)c2C(N)=O)C1	80.8*	-0.5	1.6	-17.6	6022	3.2
CCOC(=O)c1c(C)c(C(=O)NCCOC)c(C)n1CC	-12.8	-1.6	0.9	-4.7	23521*	-1.3
CC(=O)NC1(C(F)(F)F)NC(=O)N(C2CCCCC2)C1=O (configuration not stated)	-3.0	-0.6	-0.3	2.6	22952*	3.0
Cc1cc(C)nc(SCC(=O)Nc2ccc(S(=O)(=O)N3CCCCC3)cc2)n1	-5.3	-0.9	0.9	8.0	16364*	1.2
CC(C)c1ccc(-c2noc(C3CCCN(C(=O)c4ccc(F)cc4F)C3)n2)cc1 (configuration not stated)	-15.8	-9.4	-0.5	-4.6	22538*	-5.2
CC(CCC(C)C)=NNS(=O)(=O)c1ccc(C)c([N+](=O)[O-])c1	-10.3	x	x	x	x	x
O=C(CC1CCCC1)N1CCN(S(=O)(=O)c2ccc(F)cc2)CC1	1.3	2.3	-0.3	-1.3	3402	-0.2
COCCCn1c(SCc2ccc(OC)cc2)nc2cc(OC)c(OC)cc2c1=N	-0.5	-2.5	-1.1	2.5	23040*	-3.2
O=C(NCCCOc1cccc2cccnc12)c1cccnc1	-3.0	x	x	x	x	x
CN(/N=C/c1c[nH]c2ccccc12)c1cnn(-c2ccc(F)c(Cl)c2)c(=O)c1Cl	x	-3.5	-1.0	18.8	20923*	0.1
Cc1ccc(CSc2nc3c(c(=O)[nH]2)CCC3)cc1	-2.6	-2.5	u	1.2	20993*	-3.8
Cc1cc(C)c2c(n1)sc1c(=O)n(CC(=O)Nc3cccc4ccccc34)cnc12	-13.0	x	x	x	x	x
Cc1cc(C)c(OCCCCNCc2ccccc2)c(Cl)c1	-15.2	-2.6	u	-0.2	21662*	-20.9
SMILES	PriA SSB inh	Anthrax LF inh2	BoNT-A LC inh2	MazF activator	Bead autofluor	BoNT F protease
Cc1nnc(NC(=O)CSc2nnc(CNC(=O)c3ccco3)o2)s1	-13.0	x	x	x	x	x
O=C(CSc1nnc(NC(=O)c2c(F)cccc2F)s1)NC1CC1	-0.9	3.6	0.0	15.1	3902	-10.1
Cc1ccc(CC(CC(=O)O)C(=O)NC2CCCCC2)cc1 (configuration not stated)	-10.7	-2.4	-1.3	8.4	22833*	-2.8
Cc1ccc(C)c2sc(N(C)CC(=O)NCc3ccccn3)nc12	-5.0	x	x	x	x	x
O=[N+]([O-])c1ccc(C2CCCC/C2=N\OCc2cccc(F)c2)c([N+](=O)[O-])c1 (configuration not stated)	x	-4.0	u	-3.1	23769*	-8.8
COc1cc2[nH]c(=S)n(C3CCCC3)c(=O)c2cc1OC	-16.8	-1.1	-1.4	8.2	23713*	-1.2
Cc1ccc(CCNC(=O)C2CCC(=O)N2C(C)C)cc1 (configuration not stated)	4.2	-4.0	-1.8	10.6	11031	-11.6
NC(=O)c1ccc[n+](CCN2C(=O)c3ccccc3C2=O)c1	5.0	x	x	x	x	x
COc1ccc(Nc2nc(NCCc3ccccc3)nc(N3CCOCC3)n2)cc1	11.0	x	x	x	x	x
